PubChem BioAssay
Unmarked numbers belong to inactive results. The source made the active and inactive calls.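 The calls were made as follows, unless noted: active = mean inhibition above 46.68%, the untreated control wells mean plus 3 SD; inactive = the rest.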

How the values were obtained:
[1] = biological target: Nuclear receptor coactivator 3 (Homo sapiens) (UniProt Q9Y6Q9); test: SRC3 coactivator transcriptional activity inhibitors, confirmation, cell-based, luminescence, quadruplicate (AID 588792;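 active = mean inhibition over 43.08%, the solvent-only control mean plus 3 SD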;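 also: 0% = DMSO treated cells and 100% = gossypol at 36 µM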); settings: HEK293 GAL4-SRC3 luciferase reporter, at 3.6 µM, hits give high values
Nuclear receptor coactivator 3 (Homo sapiens), sequence (Q9Y6Q9 whole entry, looked up, the tested form may be a part): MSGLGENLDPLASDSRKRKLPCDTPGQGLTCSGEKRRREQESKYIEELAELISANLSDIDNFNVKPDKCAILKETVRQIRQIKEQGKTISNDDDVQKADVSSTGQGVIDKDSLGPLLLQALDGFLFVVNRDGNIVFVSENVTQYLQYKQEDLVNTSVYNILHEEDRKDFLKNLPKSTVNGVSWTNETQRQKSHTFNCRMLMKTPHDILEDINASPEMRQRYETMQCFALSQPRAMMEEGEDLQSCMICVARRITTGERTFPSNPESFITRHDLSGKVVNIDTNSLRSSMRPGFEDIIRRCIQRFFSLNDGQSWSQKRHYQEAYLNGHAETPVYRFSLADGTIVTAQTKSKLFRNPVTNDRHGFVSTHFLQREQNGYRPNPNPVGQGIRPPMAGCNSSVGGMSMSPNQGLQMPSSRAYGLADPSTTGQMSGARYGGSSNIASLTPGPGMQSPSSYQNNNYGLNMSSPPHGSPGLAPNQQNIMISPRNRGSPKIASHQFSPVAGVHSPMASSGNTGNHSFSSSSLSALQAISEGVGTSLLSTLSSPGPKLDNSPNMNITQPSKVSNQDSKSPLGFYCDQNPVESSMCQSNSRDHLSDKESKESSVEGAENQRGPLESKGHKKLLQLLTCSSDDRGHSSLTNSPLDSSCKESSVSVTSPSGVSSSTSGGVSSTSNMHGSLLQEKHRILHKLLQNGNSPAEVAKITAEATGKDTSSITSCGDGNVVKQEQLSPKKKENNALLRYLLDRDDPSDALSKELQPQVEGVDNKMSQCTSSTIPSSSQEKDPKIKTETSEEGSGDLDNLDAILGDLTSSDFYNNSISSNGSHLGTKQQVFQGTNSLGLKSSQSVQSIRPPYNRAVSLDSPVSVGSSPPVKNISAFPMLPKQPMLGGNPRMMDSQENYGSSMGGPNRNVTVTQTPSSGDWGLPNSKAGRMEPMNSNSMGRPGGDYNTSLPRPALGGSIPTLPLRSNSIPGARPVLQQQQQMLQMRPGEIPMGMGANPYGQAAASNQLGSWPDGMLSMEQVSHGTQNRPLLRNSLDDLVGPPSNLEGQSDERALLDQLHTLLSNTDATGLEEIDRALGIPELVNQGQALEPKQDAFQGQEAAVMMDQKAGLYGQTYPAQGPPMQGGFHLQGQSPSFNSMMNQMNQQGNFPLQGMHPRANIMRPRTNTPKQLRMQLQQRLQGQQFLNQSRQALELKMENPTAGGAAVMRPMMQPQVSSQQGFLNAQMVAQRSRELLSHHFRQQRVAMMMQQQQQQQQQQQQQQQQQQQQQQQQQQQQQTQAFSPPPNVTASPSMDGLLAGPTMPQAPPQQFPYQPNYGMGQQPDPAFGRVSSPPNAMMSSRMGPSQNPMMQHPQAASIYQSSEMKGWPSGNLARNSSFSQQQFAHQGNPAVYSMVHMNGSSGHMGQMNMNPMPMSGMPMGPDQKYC

[2] = test system: transactivating tegument protein VP16 (Human herpesvirus 1), Gal4-VP16 luciferase reporter; test: VP16 transactivation inhibitors, counter-screen for SRC3 inhibitor project, cell-based, luminescence, high throughput (AID 588794; in the data active = inhibition above about 30%); settings: mammalian cells, VP16-driven luciferase reporter luminescence; at 3.6 µM; hits give high values
[3] = biological target: Nuclear receptor coactivator 1 (Homo sapiens) (UniProt Q15788); test: SRC1 coactivator transcriptional activity inhibitors, confirmation, cell-based, luminescence, quadruplicate (AID 588820); settings: HEK293 GAL4-SRC1 luciferase reporter, at 3.6 µM, hits give high values;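 also: 0% = DMSO wells and 100% = gossypol 36 µM treated wells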
Nuclear receptor coactivator 1 (Homo sapiens), sequence (Q15788 whole entry, looked up, the tested form may be a part): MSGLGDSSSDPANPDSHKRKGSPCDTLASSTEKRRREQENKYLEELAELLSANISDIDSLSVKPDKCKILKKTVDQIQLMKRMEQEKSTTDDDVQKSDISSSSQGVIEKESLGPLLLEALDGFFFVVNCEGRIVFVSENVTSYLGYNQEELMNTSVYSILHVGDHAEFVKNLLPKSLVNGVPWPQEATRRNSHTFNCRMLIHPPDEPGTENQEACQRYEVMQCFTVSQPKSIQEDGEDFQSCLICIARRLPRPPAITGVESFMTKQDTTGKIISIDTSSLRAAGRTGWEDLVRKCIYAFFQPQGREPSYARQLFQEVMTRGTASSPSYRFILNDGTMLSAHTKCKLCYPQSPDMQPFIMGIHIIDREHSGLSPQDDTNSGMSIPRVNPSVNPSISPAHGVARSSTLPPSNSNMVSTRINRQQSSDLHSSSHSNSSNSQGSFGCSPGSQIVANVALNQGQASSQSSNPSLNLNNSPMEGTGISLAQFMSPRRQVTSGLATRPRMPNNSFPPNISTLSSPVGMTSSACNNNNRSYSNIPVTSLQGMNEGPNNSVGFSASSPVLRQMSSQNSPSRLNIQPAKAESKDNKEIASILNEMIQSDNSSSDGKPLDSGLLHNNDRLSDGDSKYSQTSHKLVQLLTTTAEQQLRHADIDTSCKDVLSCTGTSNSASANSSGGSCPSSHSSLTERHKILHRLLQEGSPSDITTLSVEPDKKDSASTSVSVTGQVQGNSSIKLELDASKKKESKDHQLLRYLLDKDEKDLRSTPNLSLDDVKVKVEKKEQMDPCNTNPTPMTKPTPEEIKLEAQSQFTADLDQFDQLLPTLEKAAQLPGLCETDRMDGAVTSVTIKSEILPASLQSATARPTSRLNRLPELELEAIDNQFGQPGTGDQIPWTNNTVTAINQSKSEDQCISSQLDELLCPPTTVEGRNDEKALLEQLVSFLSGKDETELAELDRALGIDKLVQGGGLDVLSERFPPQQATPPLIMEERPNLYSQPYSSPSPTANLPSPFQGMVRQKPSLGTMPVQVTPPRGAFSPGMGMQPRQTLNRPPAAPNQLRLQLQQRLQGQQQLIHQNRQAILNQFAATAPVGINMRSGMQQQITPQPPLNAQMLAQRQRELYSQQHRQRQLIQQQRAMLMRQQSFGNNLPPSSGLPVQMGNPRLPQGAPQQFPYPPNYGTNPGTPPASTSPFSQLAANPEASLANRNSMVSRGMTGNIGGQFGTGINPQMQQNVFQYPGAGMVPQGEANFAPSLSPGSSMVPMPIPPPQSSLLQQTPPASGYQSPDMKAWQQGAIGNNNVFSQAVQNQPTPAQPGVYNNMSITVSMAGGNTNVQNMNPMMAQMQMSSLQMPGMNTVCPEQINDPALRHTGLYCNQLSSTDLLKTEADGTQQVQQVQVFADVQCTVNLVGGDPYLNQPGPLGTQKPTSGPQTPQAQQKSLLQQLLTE

[4] = VP16 transactivation inhibitors, counter-screen for SRC1 inhibitor project, cell-based, luminescence, high throughput (AID 588824; in the data active = inhibition above about 25%); settings: cell-based VP16 transactivation luciferase luminescence; at 3.6 µM; hits give high values

Structure (SMILES)	inhibition [1] [%]	inhibition [2]	inhibition [3] [%]	inhibition [4]
CC(=O)NC(c1ccccc1)c1cc(Cl)c2cccnc2c1O (configuration not stated)	29.2	30.1% (active)	36	27% (active)
CN(C)CC(C(=O)c1ccccc1)c1ccccc1 (configuration not stated)	38.8	46.8% (active)	32	41.8% (active)
CCN(CC)S(=O)(=O)c1ccc(/C=C/C(=O)Nc2ccc(Br)cc2F)cc1	21.2	40.3% (active)	16	41.9% (active)
